RE007 growth inh: less growth of the S. pombe RE007 Vpr strain | Potency, µM (highest dose often 92.2 µM), usual class: inhibitors | S. pombe RE007 Vpr strain, BacTiter-Glo ATP luminescence, 24 h | hit rate 0.21% among 360,000; active = well fitted falling curve with a large enough effect; inconclusive = small, poorly fitted or top-dose-only effect; inactive = no such curve, though single readings can be large or run the other way; also: nearly all actives have a fitted effect of over 50% in size
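Fission yeast strain RE007, carrying one chromosomally integrated HIV-1 vpr copy, was seeded at OD 0.01 in PMG+AL medium with 23 nL pinned compound. After 24 h at 30 °C and 99% humidity, viability was read by BacTiter-Glo luminescence.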
Lassa entry inh: blocks Lassa virus binding to or entry into cells. Lassa virus pseudotype entry inhibition, cell reporter. Potency, µM (titrated, usually from 37.9 µM), usual class: inhibitors. hit rate 1.2% among 300,000; calls by dose curve; tested in HEK293 cells; also: nearly all actives have a fitted effect of over 50% in size
Sm TGR inh: S. mansoni TGR enzyme inhibition; Potency, µM (doses to about 114 µM), hits mostly inhibitors; hit rate 3% among 360,000; purified TGR, DTNB reduction, TNB absorbance 405 nm; Q962Y6; also: nearly all actives have a fitted effect of over 60% in size
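Kinetic colorimetric format: TGR-catalysed, NADPH-driven DTNB reduction monitored via TNB absorbance. Enzyme dispensed at 20 nM; compound exposure 15 min at room temperature before reaction start.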
Marburg entry inh: Marburg virus entry inhibition. Potency, µM (doses to about 37.8 µM), actives largely listed as inhibitors. hit rate 1.8% among 300,000. AID 540276. Marburg virus pseudotyped entry inhibition, cell reporter; calls by dose curve; tested in HEK293 cells
FMDV inh: antivirals against foot and mouth disease virus | FMDV antiviral cell-based qHTS | Potency, µM (highest dose often 57.9 µM), hits mostly inhibitors | hit rate 1.2% among 410,000; calls by dose curve; tested in HEK293T cells; also: read-out not given here; nearly all actives have a fitted effect of over 45% in size
HCV inh: blocks hepatitis C virus; Huh7.5.1 HCVcc-Cre infection, luciferase reporter, 44 h; Potency, µM (titrated, usually from 41.8 µM), hits mostly inhibitors; hit rate 3.4% among 340,000
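A cell-based infection assay in which seeded cells (1,000 per well) receive test compound after 4 h, are inoculated with HCVcc-Cre at approximately 0.5 moi, and are incubated 44 h before luminescence detection.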
A number is an active result. Hits are enriched below; roughly 7.2% of the tested compounds scored in any of these assays. Unless noted, calls follow the shape of the dose curve; as a rule, active = well fitted curve in the direction sought with a large enough effect; inconclusive = small, poorly fitted or top-dose-only effect, or another doubt; inactive = no such curve, though single readings can be large; an effect the other way counts as inactive or inconclusive.

`Cc1c(-c2ccccc2)cnc2c(C)cccc12` gave RE007 growth inh inactive, FMDV inh inactive and HCV inh 11.2µM.
`Cn1c(/C=C/c2ccc(Cl)cc2)c([N+](=O)[O-])c(=O)n(C)c1=O` gave RE007 growth inh inactive, Sm TGR inh inactive, FMDV inh 17.8µM and HCV inh inconclusive.
For Cc1ccc2nc(NC(=O)c3cccc(-c4cc5ccccc5oc4=O)c3)sc2c1 the results were RE007 growth inh inactive, Lassa entry inh inconclusive, Sm TGR inh inactive, Marburg entry inh inconclusive and HCV inh 8.9µM.
Screening Cc1cccc(C)c1NC(=O)CN1CCN(C(=O)CNC(=O)c2ccc(-c3ccccc3)cc2)CC1 returned RE007 growth inh inactive and FMDV inh inactive.
For COc1ccc2nc(C)cc(SCC(=O)NNC(=O)COc3ccccc3)c2c1 the results were RE007 growth inh inactive, Lassa entry inh inactive, Sm TGR inh inactive, Marburg entry inh inactive, FMDV inh inactive and HCV inh inactive.
`CC(NCc1ccc2c(c1)OCO2)c1ccccc1` (configuration not stated) gave RE007 growth inh inactive, Lassa entry inh inactive, Sm TGR inh inactive, Marburg entry inh inconclusive, FMDV inh inactive and HCV inh inactive.
For CCOc1ccc2c(c1)c(=O)c(C(=O)c1ccccc1)cn2Cc1ccccc1F the results were Lassa entry inh inactive, Sm TGR inh inactive, Marburg entry inh inactive and FMDV inh inactive.
COc1ccccc1NS(=O)(=O)c1cc(NC(=O)c2cccs2)ccc1N1CCCCC1 was read as RE007 growth inh inactive, Lassa entry inh inconclusive, Sm TGR inh inactive, Marburg entry inh 5.8µM, FMDV inh inactive and HCV inh inactive.
Screening CCN1CCN(C(c2cccc(F)c2)c2c(O)cc(C)n(Cc3ccco3)c2=O)CC1 (configuration not stated) returned Lassa entry inh inconclusive, Sm TGR inh 5µM and FMDV inh inactive.
COc1cccc(CN2CCC3(CC2)c2ccccc2[C@@H](NC(=O)c2ccccc2)[C@@H]3O)c1O was read as FMDV inh inactive.
For Cc1ccc(CN2CCCn3nc(C(=O)NCCc4ccccc4Cl)cc3C2=O)cc1 the results were Lassa entry inh inconclusive, Sm TGR inh inconclusive and FMDV inh inactive.
COc1ccc(C(CCNCc2ccc(OC(C)C)cc2)C(C)C)cc1 (configuration not stated) was read as RE007 growth inh inactive, Lassa entry inh inconclusive, Sm TGR inh inactive, Marburg entry inh inconclusive, FMDV inh inconclusive and HCV inh inconclusive.
O=[N+]([O-])c1ccc(/C=C/C2=NN(c3ccccc3)C(c3ccco3)C2)o1 (configuration not stated) was read as RE007 growth inh inactive, Lassa entry inh inactive, Sm TGR inh 39.8µM, Marburg entry inh inactive, FMDV inh inactive and HCV inh inconclusive.
Cn1c(SCC(=O)NCc2ccco2)nnc1-c1c[nH]c2ccccc12 was read as RE007 growth inh inactive, Sm TGR inh inactive, FMDV inh inactive and HCV inh inactive.
COc1cc(CC(=O)OCC(=O)Nc2sccc2C(N)=O)cc(OC)c1OC was read as RE007 growth inh inactive, Lassa entry inh inconclusive, Sm TGR inh inactive, Marburg entry inh 11µM, FMDV inh inconclusive and HCV inh 10µM.
COc1ccc2[nH]c3c(N4CCC(O)(c5cccc(C(F)(F)F)c5)CC4)ncnc3c2c1 was read as RE007 growth inh inactive, Lassa entry inh inconclusive, Sm TGR inh inactive, Marburg entry inh inconclusive, FMDV inh 28.2µM and HCV inh 6.31µM.
`COC(=O)N1C(=O)[C@](c2ccc(OC)cc2)(C(C)C)N1C(=O)OC` gave RE007 growth inh inactive, Sm TGR inh 45µM, FMDV inh inactive and HCV inh inactive.
For C=C1C(=O)OC2CC3(C)OC3CCC(C)=CC(OC(C)=O)C12 (configuration not stated) the results were RE007 growth inh inactive, Lassa entry inh inconclusive, Marburg entry inh inconclusive, FMDV inh 35µM and HCV inh inconclusive.
`Cc1nn(Cc2ccc(Cl)cc2)c(C)c1NC(=O)CSc1nc2c(c(C(F)(F)F)n1)CCc1ccccc1-2` gave RE007 growth inh inactive, Lassa entry inh inactive, Sm TGR inh inactive, Marburg entry inh 12µM and FMDV inh inactive.
CC(=O)O[C@H]1CCC2C3CCC4=CC(=O)CCC4=C3C=C[C@@]21C (some centres not stated) was read as RE007 growth inh inactive, Lassa entry inh inactive, Sm TGR inh 5.01µM, Marburg entry inh inactive, FMDV inh inactive and HCV inh inactive.
For CCc1ccccc1NC(=O)CN1C(=O)c2cccnc2Sc2ccccc21 the results were Lassa entry inh inactive, Sm TGR inh inactive and FMDV inh inactive.
Screening CCN(CC)c1ccc2c(c1)oc(=O)c1c(Cl)cc(=O)oc12 returned RE007 growth inh inactive, Lassa entry inh inconclusive, Sm TGR inh 6.3µM, Marburg entry inh inconclusive, FMDV inh inconclusive and HCV inh inconclusive.
CC(=O)CCc1oc2ccc(NC(C)=O)cc2c1-c1ccc(C)o1 was read as RE007 growth inh inactive, Lassa entry inh inactive, Sm TGR inh 20µM, Marburg entry inh inactive, FMDV inh inactive and HCV inh inactive.
`Cc1ccc(S(=O)(=O)N2C[C@@H](C)[C@]3(C2)[C@H](O)[C@H](OC(=O)Nc2c(C)noc2C)C[C@H]2C(=O)N(c4ccccc4)C(=O)[C@H]23)cc1` gave RE007 growth inh inactive and FMDV inh inactive.
For CC1(C)S[C@@H]2[C@H](N)C(=O)N2[C@H]1C(=O)O the results were FMDV inh inactive.
For COc1ccc(Oc2ncc3nc(-c4ccc(F)cc4)c(=O)n(CCC#N)c3n2)cc1 the results were FMDV inh inactive.
CCOc1ccc2[nH]c3c(NCC(C)C)ncnc3c2c1 was read as RE007 growth inh inactive, Sm TGR inh inactive, FMDV inh inactive and HCV inh inconclusive.
Screening O=C(c1cc(COc2ccc(F)cc2F)on1)N1CCCC(c2ccccc2)C1 (configuration not stated) returned RE007 growth inh inactive, Lassa entry inh 7.1µM, Sm TGR inh inactive, Marburg entry inh inconclusive, FMDV inh inactive and HCV inh inconclusive.
Screening O=C1CSC(=S)N1/N=C/c1c(F)cccc1F returned RE007 growth inh inactive, Lassa entry inh inactive, Sm TGR inh 8.91µM, Marburg entry inh inactive, FMDV inh inactive and HCV inh inactive.
`O=C(c1ccc(-c2ccc([N+](=O)[O-])cc2)o1)N1CCCCC1` gave RE007 growth inh inactive, Lassa entry inh inactive, Sm TGR inh 45µM, Marburg entry inh inactive, FMDV inh inactive and HCV inh inactive.
`CCOc1ccc(N(CC)S(=O)(=O)N2CCCC(C(=O)Nc3ccc(OC)c(Cl)c3)C2)cc1` (configuration not stated) gave Lassa entry inh inconclusive, Sm TGR inh inactive and FMDV inh inactive.
Screening COc1cccc(-n2c(SC)nnc2C2CCN(Cc3cccc(OC)c3O)CC2)c1 returned FMDV inh inactive.

From PubChem
